Screening data from PubChem.
SW480 rerep – DNA re-replication induction in SW480 cells; SW480 DNA re-replication, Hoechst DNA content imaging, 48 h; Potency, µM (highest dose often 46.1 µM), for the others: at the top dose re-replication activation, actives largely listed as activators; hit rate 1.8% among 340,000; further: % of control where 0% means no effect; nearly all actives have a fitted effect of over 55% in size
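Readout is total intensity of Hoechst-stained nuclei, excited at 405 nm and collected at 500-530 nm. Compound treatment lasted 48 hr at 37 C in 5% CO2 before staining.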
MCF10A rerep – DNA re-replication induction in MCF 10a cells; AID 624296; MCF 10A DNA re-replication, Hoechst nuclear intensity, 48 h; hit rate 2.9% among 350,000; Potency, µM (highest dose often 46.1 µM), inactives show at the top dose activity, positive = re-replication, most hits filed as activators; further: % of control where 0% means no effect; nearly all actives have a fitted effect of over 50% in size
PINK1 expr mod – PINK1 expression modulation. PINK1 immunofluorescence, high-content cytometry, 24 h. hit rate 0.2% among 410,000. Potency, µM (titrated, usually from 76.6 µM), without a hit: at the top dose activation (PINK1 increase), actives largely listed as activators; active means well fitted activation curve with a large enough effect; inconclusive means small, poorly fitted or top-dose-only effect; cell line not stated here; further: % of control where 0% means no effect; nearly all actives have a fitted effect of over 65% in size
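Cells are seeded, rested 12 hours, then given compound at five concentrations or DMSO for 24 hours. After fixation, blocking and antibody staining, PINK1 amount and mitochondrial localization are scored; CCCP serves as control.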
KB-V1 cytotox – KB-V1 MDR subline cytotoxicity. KB-V1 MDR cells viability, CellTiter-Glo, 72 h. Potency, µM (series often up to 46.1 µM), hits mostly cytotoxic. hit rate 3.4% among 400,000. AID 1347076; further: on the % scale 0 is the no-effect control and ±100 the full control effect; nearly all actives have a fitted effect of over 60% in size
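Compound-treated KB-V1 multidrug-resistant cells, 72 h, 37 degrees C; viability by CellTiter-Glo. Fitted qHTS curves give the values.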
KB-3-1 tox – kills parental KB-3-1 adenocarcinoma cells; KB-3-1 viability, CellTiter-Glo ATP luminescence, 72 h; Potency, µM (titrated, usually from 46.1 µM), most hits filed as cytotoxic; hit rate 1.4% among 400,000; further: on the % scale 0 is the no-effect control and ±100 the full control effect; nearly all actives have a fitted effect of over 60% in size
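Parental KB-3-1 adenocarcinoma cells in phenol-red-free DMEM with 10% FBS were pin-treated with compounds at several concentrations, incubated 72 h at 37 °C, and viability read by CellTiter-Glo luminescence; concentration-effect curves were fitted after normalization.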
The depositor's hits bear a star; i = inactive; u = inconclusive; x = no result shown; [ ] = another dose, or the depositor's remark. The list is not random: actives were taken first. Their share in the collection is about 6.7%. Unless noted, the call rests on the fitted dose curve; in most records, active means well fitted curve in the direction sought with a large enough effect; inconclusive means small, poorly fitted or top-dose-only effect, or another doubt; inactive means no such curve, though single readings can be large; an effect the other way counts as inactive or inconclusive. Potency means the concentration at half of the fitted maximal effect.

SMILES	SW480 rerep	MCF10A rerep	PINK1 expr mod	KB-V1 cytotox	KB-3-1 tox
Cc1c(C(=O)NCc2ccccc2Cl)sc2ncnc(N(C)C3CCCCC3)c12	x	x	-0.7%	u	20.6µM*
COCCCNC(=O)c1cc2n(n1)CCCN(Cc1ccc(C)cc1)C2=O	x	x	0.0%	i	i
Cc1cc(C(=O)Nc2cccc(-c3nc(CNC(=O)c4sc(C)nc4C)c(C)o3)c2)c(C)o1	x	x	0.2%	x	x
O=C(c1ccncc1)N1CCN(CCc2ccccc2)CC1	u	18.4µM*	5.5%	i	i
COc1ccccc1C(=O)NCCC(=O)NCCCSc1ccccc1	-3.7%	4.9%	0.0%	20.6µM*	i
O=C(COc1cccc(Oc2ccccc2)c1)Nc1ccc(SC(F)F)cc1	7.31µM*	0.731µM*	3.2%[38.3 µM]	i	i
Cc1ccc2nc3c(cc(C(=O)NCCCn4ccnc4)n3C)c(=O)n2c1	u	14.6µM*	-4.0%	i	i
CC1CCCN(c2ccc([N+](=O)[O-])cc2C(=O)c2ccccc2)C1 (centres undefined)	4.11µM*	u	1.9%	i	u
CCOC(=O)c1c(NC(=O)c2ccc(F)cc2)sc2c1CCC(CC)C2 (centres undefined)	x	x	2.0%	i	u
CC1CCCN(S(=O)(=O)c2ccc(C(=O)Nc3nnc(-c4ccco4)o3)cc2)C1 (centres undefined)	u	20.1%	0.6%	7.31µM*	u
COc1cccc(-c2nnc3n2N=C(C(C)(C)C)CS3)c1	u	u	-1.5%	20.6µM*	u
Cc1csc2c1c(=O)n(O)c(=O)n2Cc1ccccc1	x	x	x	i	i
CC(C)=CC(O)C/C(C)=C/COc1ccc2ccc(=O)oc2c1 (centres undefined)	5.9%	u	-1.0%	13µM*	5.8µM*
COc1ccc(OC)c(CCNc2ncnc3onc(-c4ccc(F)cc4)c23)c1	x	x	1.3%	i	u
C=CCn1c(COc2ccc(F)cc2)nnc1SCC(=O)NC1CC1	-4.4%	-0.1%	1.6%	i	i
CC#CC[N+](C)(C)CCCCCCCCCCCC	u	u	-1.4%	i	u
CCOc1ccccc1OCCNC1CCCC1	23.1µM*	u	0.9%	i	i
Cc1ccccc1Sc1c(C#N)c(-c2ccccc2)nn1C	10.1%	u	7.08µM*	i	i
C[C@H](NC(=O)c1cc2c([nH]c3ccccc32)c(-c2ccccc2)n1)C(=O)O	-4.9%	-16.0%	1.8%	u	i
COc1cc(O)oc1C=Nc1ccc(C(=O)O)cc1	-3.7%	-4.4%	1.9%	23.1µM*	u
Cc1ccc(-c2cc(-c3ccc4c(c3)OCO4)c(C#N)c(N)n2)o1	20.6µM*	20.6µM*	6.6%	i	i
O=c1n(-c2ccccc2)c(=O)n2n1CCCC2	16.4µM*	u	1.1%[38.3 µM]	i	i
Cc1ccc(NC(=O)CN2C(=O)S/C(=C/c3ccc(-c4cc(C(=O)O)ccc4C)o3)C2=O)cc1C	u	5.8µM*	-0.9%[38.3 µM]	i	i
C[C@H](CO)N1C[C@H](C)[C@@H](CN(C)C(=O)NC2CCCCC2)Oc2ccc(NC(=O)Cc3ccccc3)cc2C1=O	1.6%	0.2%	1.1%	i	i
CCCn1c(=NC(=O)c2ccco2)c(C(=O)OCC)cc2c(=O)n3ccccc3nc21	-1.9%	-13.6%	x	i	i
CCOC(=O)c1c(C)[nH]c(C(=O)COC(=O)c2ccncc2)c1C	0.3%	6.1%	0.7%	7.31µM*	u
CC(=O)N(C(C)=O)c1c(C#N)c(C)n(-c2ccccc2)c1C(=O)c1ccccc1	u	6.51µM*	2.9%	u	i
Cc1[nH]n(-c2cccc3ccccc23)c(=O)c1/C=N/NC(=O)c1cccc([N+](=O)[O-])c1	u	u	0.1%	3.26µM*	u
CCOC(=O)[C@]12CCC=C1N(Cc1ccc(Cl)cc1Cl)C(=O)[C@H](CC(=O)N1CCN(C(=O)c3ccco3)CC1)C2	x	x	1.6%	10.3µM*	i
COc1ccc(N/C(N)=N/c2nc(CSc3ccc(Cl)cc3)cc(=O)[nH]2)cc1	-0.6%	8.0%	u	i	i
